Test results reported in ChEMBL document CHEMBL4888484, “Replenishing the malaria drug discovery pipeline: Screening and hit evaluation of the MMV Hit Generation Library 1 (HGL1) against asexual blood stage Plasmodium falciparum ,using a nano luciferase reporter read-out” (2022).
About 410 (8.5%) of roughly 4,800 compounds showed an effect of 50% or more. Shown is part of a subset that was picked to be rich in strong results.

Each compound was assayed on Plasmodium falciparum (assay: Confirmatory screen in NF54 pLDH assay, in single point, at 2uM, 72h). Details: timepoint 72 hour.
Format: functional, Erythrocyte

Row | SMILES | % Inhibition
1 | COc1cccc(-c2cc(C(=O)Nc3ccc(F)c(Cl)c3)c3c(C)nn(C)c3n2)c1 | 4%
2 | Cc1c([C@@H](NCc2ncccc2O)C(C)C)oc2ccccc12 | 94%
3 | Cc1ccc(/C=C(\C(=O)NC[C@H]2CCCO2)n2ccccc2=O)cc1 | 12%
4 | Cc1nn(-c2ncccn2)c2c1[C@@H](c1ccccc1)CC(=O)N2 | -15%
5 | Cc1nc2nnnn2c(C)c1C/C=C/c1ccccc1 | 8%
6 | Cc1nnc(-c2cnn(C)c2N)n1C[C@H]1CCCO1 | 9%
7 | CC(=O)NC1CN(C(=O)Nc2ccc(C(C)C)c(F)c2)C1 | -11%
8 | FC(F)(F)c1cnc(-c2csc(NC3CCCCC3)n2)c(Cl)c1 | 15%
9 | CC(=O)c1ccc(C(C)(C)C)cc1NC(=O)C(C)C | 8%
10 | O=C1[C@@H]2C[C@@H](CN2C(=O)c2cncnc2)Oc2ccccc2N1Cc1cccnc1 | 6%
11 | CCC1CCCC(NS(=O)(=O)CCC(C)(C)C)C1 (stereo not drawn) | -12%
12 | COc1ccc(NC(=O)c2cc(C3CC3)nc3onc(C4CC4)c23)cc1Cl | -4%
13 | CC(=O)NCC(=O)N(Cc1ccco1)C1(C(=O)NC2CCCCC2)CCCCC1 | 8%
14 | O=C1CCC(C(=O)N2CCC[C@H]2c2ccncc2)=NN1c1ccccc1 | -11%
15 | CC(=O)N1CCN(c2nc3c(s2)C[C@@H](C(=O)NCc2ccccc2F)CC3)CC1 | -22%
16 | Cc1ccc(S(=O)(=O)Nc2ccccc2-c2nnc(-c3c(NS(=O)(=O)c4ccc(C)cc4)ccc4ccccc34)o2)cc1 | -13%
17 | CC(C)(C)C1CC(NC(=O)C2CC=CC2)CCO1 (stereo not drawn) | -1%
18 | Cc1cccc(NC(=O)Cn2ccc(C(=O)Nc3cccc(C)c3C)n2)c1C | -11%
19 | CCOc1ccc(C(=O)N2CCN(c3nnc4ccccn34)CC2)cc1 | 8%
20 | Cc1[nH]n(-c2nc(C(F)(F)F)cc(=O)[nH]2)c(=O)c1CCO | -9%
21 | N#Cc1cccc(-c2c[nH]c(CNc3nc4cc(C(F)(F)F)ccc4s3)n2)c1 | 7%
22 | COc1ccccc1N(CC(=O)NCCN1CCOCC1)S(=O)(=O)c1ccc(C)cc1 | 7%
23 | Cc1cccc(NC(=O)CCC(=O)OCC(F)(F)C(F)F)c1C | 1%
24 | Cc1noc(C)c1NC(=O)CCS(=O)(=O)c1ccc2ccccc2c1 | 4%
25 | O=C(N[C@@H]1CN(Cc2ccccn2)CCC[C@H]1O)c1ccc(OCc2ccccc2)cc1 | 42%

Row | SMILES | % Inhibition
26 | COC1CCCC1NC(=O)Nc1ncc(Br)cc1C (stereo not drawn) | 79%
27 | Cc1nn2c(-c3ccc(-c4ccccc4)cc3)ccnc2c1Br | 9%
28 | CCCOc1ccc(Nc2cc(C)nc3ccc(Cl)cc23)cc1 | 63%
29 | CC(C)(C)OC(=O)N1CCC(c2c(C(=O)Nc3ccc(Cl)cc3Cl)cnn2-c2cccc(F)c2)CC1 | -3%
30 | Cc1nn(Cn2nc(-c3ccc(F)cc3)c(Br)c2-c2ccc(F)cc2)c(C)c1Cl | 6%
31 | CN(Cc1ccsc1)C(=O)c1cc2ccccc2[nH]1 | 17%
32 | CCOC(=O)c1cnn(C)c1S(=O)(=O)N1CCCCC1 | 2%
33 | O=C(N[C@H](c1ccccc1)C1CC1)C(c1ccccc1)c1ccccc1 | 11%
34 | Cc1cccc(C(=O)Nc2c(C#N)c(-c3ccccc3)c(-c3ccccc3)n2Cc2ccccc2)c1 | 13%
35 | Cc1cnc(NC(=O)c2ccc3ncoc3c2)c(Br)c1 | 15%
36 | COc1cc(=O)c(C(=O)NCCN2CCCCC2)nn1-c1ccc(F)cc1 | 0%
37 | COc1c2c(cc3c1[C@@H](C#CCOc1ccccc1)[N+](C)(C)CC3)OCO2 | 68%
38 | COc1ccc(C)c2sc(N(CCCn3ccnc3)C(=O)Cc3ccc(F)cc3)nc12 | 85%
39 | Cn1cc(-c2ccc(F)cc2)c2nc[nH]c(=O)c21 | 10%
40 | CC(C)c1cc(=O)[nH]c(-n2nc(C3CC3)cc2NC(=O)COc2ccc3ccccc3c2)n1 | 65%
41 | O=C(Cn1cnc2ccc(Cl)cc2c1=O)NCc1ccc2c(c1)OCO2 | -5%
42 | Cc1ccc(C(=O)N2CC(n3cnnc3C)C2)cc1F | -17%
43 | Cc1ccc(-n2c(=O)c3sccc3n(CC(=O)NCc3ccc(F)cc3F)c2=O)cc1C | -20%
44 | CC(=O)c1cccc(NC(=O)Cn2c(=O)n(CCc3ccccc3)c(=O)c3ccccc32)c1 | 10%
45 | COc1cc2c(cc1OC)CN(C(=O)c1cccc(N3C(=O)C(C)(C)CS3(=O)=O)c1)CC2 | 3%
46 | O=C(CCc1nc2ccccc2c(=O)[nH]1)Nc1ccc(-n2cnnn2)cc1 | 6%
47 | O=S1(=O)N=C(NC[C@@H](O)Cc2ccccc2)c2ccccc21 | 7%
48 | Cc1nc(CC(=O)Nc2cc(C3CC3)nn2-c2ccccc2)cs1 | 8%
49 | Cc1nc(-c2ccc(N3CCC(NCCCn4ccnc4)CC3)cc2)cs1 | 23%
50 | Cc1ccc(COc2cccc(CNC3CC3)c2)cc1 | -1%

Row | SMILES | % Inhibition
51 | CC[n+]1ccc(-c2ncc(-c3ccc(C(C)(C)C)cc3)o2)cc1 | 55%
52 | CCC(=O)O[C@@]1(c2ccc(C3CC3)cc2)CCCN(Cc2ccccc2)C1 | -1%
53 | COC(=O)c1c(NC(C)=O)c2cc(NC3CCOCC3)cnc2n1CCc1ccc(OC)cc1 | 61%
54 | CCOc1ccc(-n2c(CN3CCN(C(=O)c4ccco4)CC3)nc3ccccc3c2=O)cc1 | 14%
55 | CN(C)c1ccc(C(=O)N2CC[C@H]3NC(=O)N(Cc4ccccc4)C(=O)[C@H]32)cc1 | -5%
56 | Brc1cncnc1N1CCC[C@H](c2nnn[nH]2)C1 | -7%
57 | CC(C)C(=O)Nc1ccc(-c2cc(-c3ccc(NC(=O)C(C)C)cc3)nc(-c3ccncc3)n2)cc1 | 42%
58 | CN1CCN(c2nc(O)c3c(n2)NC(=O)C[C@H]3c2c(F)cccc2Cl)CC1 | -6%
59 | Cc1cc2nc(C(=O)NC3CCN(Cc4ccccc4)CC3)c(=O)n(C)c2cc1C | -6%
60 | C[C@H]1CN(Cc2ccccc2)CC2(CCN(C(=O)N(C)C)CC2)O1 | 10%
61 | O=C(Nc1ccccc1)c1ccc2c(c1)C(=O)N(CCc1ccccc1)C2=O | -15%
62 | COCc1nsc(N2CCC(c3c(F)cccc3F)CC2)n1 | 7%
63 | Cc1ccccc1S(=O)(=O)NCc1nnc(C(=O)Nc2ccc(F)cc2F)s1 | 11%
64 | O=C1NCCCOc2cccc(c2)[C@H]2c3ccc(cc3CCN2C(=O)CCN2CCOCC2)Oc2ccc(O)c1c2 | 50%
65 | COc1ccccc1C(=O)NC1=C(C)Nc2ncnn2[C@H]1c1c[nH]c2ccccc12 | -5%
66 | CCNC(=O)C(=O)NCc1ccc(OC)cc1 | -20%
67 | OC(CNC1CCCNc2ccccc21)c1ccc(Cl)s1 (stereo not drawn) | 51%
68 | Cc1ccc(-c2ccnn2C)cc1NC(=O)[C@H]1CCCOC1 | 13%
69 | Brc1cccc2c1OCC[C@@H]2Nc1ncnc2nc[nH]c12 | 4%
70 | CCCCC(=O)N1CCc2[nH]nc(C(=O)NCCc3ccc(OC)cc3)c2C1 | 2%
71 | c1cn(C[C@@H]2CCCN2c2nc(C3CCCC3)ns2)nn1 | -8%
72 | Cc1cccc2[nH]cc(CCNC(=O)N3CCC4CCC(C3)N4C)c12 (stereo not drawn) | 11%
73 | Clc1ccc(Cn2cc(CNCCCn3ccnc3)c3ccccc32)c(Cl)c1 | 100%
74 | CCn1cc(Cl)c(C(=O)N2N=C3/C(=C/c4ccc5c(c4)OCO5)CCCC3C2c2ccc3c(c2)OCO3)n1 (stereo not drawn) | 8%
75 | CC(NCC(O)Cn1c(-c2ccccc2)c(-c2ccccc2)c2ccc3ccccc3c21)c1ccccc1 (stereo not drawn) | 86%

Row | SMILES | % Inhibition
76 | CCOc1cc(Cl)c(Cl)c(C#N)c1OC(C)=O | 6%
77 | Cc1nc(NC(=O)c2ccn(COc3ccc(F)c(Cl)c3)n2)sc1C | -8%
78 | O=C(NC[C@H]1CCCO1)c1cc(C(=O)C2CC2)c[nH]1 | -8%
79 | CC(C)N(C)S(=O)(=O)Nc1ccc(Br)cc1O | 9%
80 | CC(C)c1cccc(Nc2nc3ccncc3n(C(C)C)c2=O)c1 | 94%
81 | Cc1cc(C(=O)Nc2ccc3ccccc3c2)co1 | -3%
82 | c1ccc(-c2nc(C[n+]3ccc4c(c3)CCCC4)cs2)cc1 | 56%
83 | CCOc1cc(CNC2CCCCC2)cc(Cl)c1OCc1ccc(C)cc1 | -4%
84 | NS(=O)(=O)N1CCN(Cc2ccn(C3CCCC3)n2)CC1 | 9%
85 | COc1ccc(-c2nccn3cc(C(=O)NCCN(C)C4CCCCC4)nc23)cc1 | 5%
86 | COc1ccc(C(=O)Nc2nnc([C@H]3CC(=O)N(c4ccc(C)cc4)C3)o2)cc1OC | -19%
87 | O=C1NC2(CCCC2)Nc2ccccc21 | 2%
88 | CC12CN(S(=O)(=O)c3ccc4c(c3)OCCO4)C3(C(=O)OCc4ccccc4)CC1CCC23C (stereo not drawn) | 64%
89 | CC(=O)c1cccc(NC(=O)[C@@]23CCC(=O)N2c2ccccc2C(=O)N3C)c1 | 88%
90 | O=C(Cc1c[nH]c2ccccc12)N1CCc2ccccc2C1 | -17%
91 | CC(C)N1CCC(NC(=O)NCC2CCCCCCC2)CC1 | 6%
92 | C[C@H](Oc1ccc(F)cc1)C(=O)N1CCC(c2nc3cc(Cl)ccc3s2)CC1 | -1%
93 | CN(C)C(=O)NCC1(NC(=O)N(C)C)CCC1 | 5%
94 | Cc1cnc(C2CCN(C(=O)[C@@H]3CNC(=O)O3)CC2)s1 | 2%
95 | O=c1[nH]c2cc3c(cc2c(=O)n1Cc1nc(-c2ccc(Cl)cc2)no1)OCO3 | 9%
96 | Cc1cc(-c2cc(O)cc(CC[C@H]3CCCCN3)c2)ccn1 | 91%
97 | Cc1cc(=O)[nH]c(-n2nc(C3CC3)cc2NC(=O)C(c2ccccc2)c2ccccc2)n1 | 87%
98 | COc1cc(CNCCN2CCOCC2)ccc1OCc1ccc(C)cc1 | 10%
